HTT aggregate: qHTS Multiplex Assay to Identify Dual Action Probes in a Cell Model of Huntington: Aggregate Formation (GFP); Potency, µM (series often up to 46.1 µM), for inactives: at the top dose activity change, negative = inhibition, most hits filed as inhibitors; PC12 HttQ103-GFP aggregates, Acumen cytometry, 40 h; AID 1688, 2009; 220,000 tested, 1.1% active; also: potency is read from the fitted curve at half-maximal effect; % is scaled to controls: 0 for no effect and ±100 for the full control effect; nearly all actives have a fitted effect of over 60% in size
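Inducible Q103 Huntingtin exon 1–GFP PC12 line, 1500 cells/well in phenol red free DMEM with 5% equine and 5% calf serum. Tebufenozide 100 nM induced expression; compounds titrated; aggregates quantified by cytometry.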
ALDH1A1 inh: qHTS Assay for Inhibitors of Aldehyde Dehydrogenase 1 (ALDH1A1); Aldehyde dehydrogenase 1A1 (Homo sapiens), P00352; Purified ALDH1A1, NADH fluorescence, propionaldehyde substrate; Potency, µM (series often up to 75.3 µM), without a hit: at the top dose activity, negative = inhibition, usual class: inhibitors; 220,000 tested, 7.3% active; active = well fitted inhibition curve with a large enough effect, not every such curve was filed as active; inconclusive = small, poorly fitted or top-dose-only effect, or another doubt; inactive = no such curve, though single readings can be large or run the other way;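 also: potency is read from the fitted curve at half-maximal effect; plate controls were no enzyme wells and a reference inhibitor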
Target sequence (P00352 whole entry, looked up): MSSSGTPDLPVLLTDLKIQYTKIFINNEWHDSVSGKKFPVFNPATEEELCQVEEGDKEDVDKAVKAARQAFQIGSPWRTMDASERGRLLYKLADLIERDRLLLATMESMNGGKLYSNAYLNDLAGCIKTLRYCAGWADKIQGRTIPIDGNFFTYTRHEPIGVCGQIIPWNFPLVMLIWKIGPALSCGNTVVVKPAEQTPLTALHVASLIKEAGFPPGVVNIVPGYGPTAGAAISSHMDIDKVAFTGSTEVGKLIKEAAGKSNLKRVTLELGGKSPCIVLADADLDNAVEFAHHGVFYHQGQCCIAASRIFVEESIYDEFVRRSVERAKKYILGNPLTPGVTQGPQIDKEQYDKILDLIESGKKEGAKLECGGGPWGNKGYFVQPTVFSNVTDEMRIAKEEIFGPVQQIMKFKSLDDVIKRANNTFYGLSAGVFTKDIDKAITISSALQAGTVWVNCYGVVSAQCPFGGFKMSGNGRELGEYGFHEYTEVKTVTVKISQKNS
CBFb RUNX1 block: qHTS Assay for Compounds Blocking the Interaction Between CBF-beta and RUNX1 for the Treatment of Acute Myeloid Leukemia | AlphaScreen CBFb-His/RUNX1-biotin binding, biochemical | Potency, µM (titrated, usually from 59.8 µM), inactives show at the highest dose activity, negative = inhibition, most hits filed as inhibitors | 230,000 tested, under 10 active | Runt-related transcription factor 1 (Homo sapiens) + Core-binding factor subunit beta …; also: % of control where 0% means no effect
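Bead-based AlphaScreen assay; binding partners His-tagged CBF-beta and biotinylated RUNX1 at 30 nM each. Compound exposure 15 min after a 20-min protein preincubation; bead step 90 min; all steps at room temperature.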
KDM4E inh: qHTS Assay for Inhibitors of Human Jumonji Domain Containing 2E (JMJD2E) | AID 2147, 2009 | 230,000 tested, 1.6% active | Lysine-specific demethylase 4E (Homo sapiens), B2RXH2 | JMJD2E catalytic domain, FDH-coupled NADH fluorescence (FDH is formaldehyde dehydrogenase) | Potency, µM (series often up to 57.1 µM), inactives show top-dose activity change, negative = inhibition, most hits filed as inhibitors; active = well fitted inhibition curve with a large enough effect, not every such curve was filed as active; inconclusive = small, poorly fitted or top-dose-only effect, or another doubt; inactive = no such curve, though single readings can be large or run the other way;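 also: potency is read from the fitted curve at half-maximal effect; 0% = wells with enzyme and -100% = buffer wells without enzyme; nearly all actives have a fitted effect of over 50% in size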
HTT ATP protect: qHTS Multiplex Assay to Identify Dual Action Probes in a Cell Model of Huntington: Cytoprotection (ATP). Potency, µM (doses to about 56.4 µM), for inactives: cytoprotection (ATP increase), most hits filed as activators. AID 1471, 2008. PC12 HTT-Q103 induced, cytoprotection, ATP luminescence, 40 h. 230,000 tested, 0.14% active; also: potency is read from the fitted curve at half-maximal effect; % of control where 0% means no effect; nearly all actives have a fitted effect of over 45% in size
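Rat PC12, Q103 Htt exon1-GFP fusion, ecdysone promoter; tebufenozide inducer 100 nM final; compound titration; qHTS, 1500 cells/well; ATPlite luminescent read.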
HPGD inh: qHTS Assay for Inhibitors of HPGD (15-Hydroxyprostaglandin Dehydrogenase); 15-hydroxyprostaglandin dehydrogenase [NAD(+)] (Homo sapiens), P15428; purified HPGD, NADH fluorescence kinetic, PGE2 substrate; Potency, µM, inactives show at the top dose activity change, negative = inhibition, hits mostly inhibitors; 150,000 tested, 4.3% active; active = well fitted inhibition curve with a large enough effect, not every such curve was filed as active; inconclusive = small, poorly fitted or top-dose-only effect, or another doubt; inactive = no such curve, though single readings can be large or run the other way; also: potency is read from the fitted curve at half-maximal effect; % is scaled to controls: 0 for no effect and ±100 for the full control effect
Target sequence (P15428 whole entry, looked up): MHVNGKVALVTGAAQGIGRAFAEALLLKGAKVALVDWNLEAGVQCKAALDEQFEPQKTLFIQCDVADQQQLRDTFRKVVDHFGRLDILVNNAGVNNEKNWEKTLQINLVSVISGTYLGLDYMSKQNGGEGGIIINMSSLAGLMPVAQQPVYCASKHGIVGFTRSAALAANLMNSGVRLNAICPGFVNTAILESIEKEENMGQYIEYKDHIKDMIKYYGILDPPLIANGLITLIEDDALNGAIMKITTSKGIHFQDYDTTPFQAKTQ
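20 nM HPGD preincubated 15 min at room temperature with compound in 50 mM Tris-HCl pH 8, 0.01% Tween 20. Started with 1 mM NAD+ and 30 uM prostaglandin E2; NADH fluorescence (360/450 nm) read 5 times over 30-s intervals, last minus first.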
Numbers without * were called inactive; ? = inconclusive; . = not tested or not shown; ! = a repeat was not active; [ ] = another dose, or the depositor's remark. In the library only some 9.8% were active in any assay of this set; here they are far more common. Unless noted, calls follow the shape of the dose curve; as a rule, active = well fitted curve in the direction sought with a large enough effect; inconclusive = small, poorly fitted or top-dose-only effect, or another doubt; inactive = no such curve, though single readings can be large; an effect the other way counts as inactive or inconclusive.

SMILES	HTT aggregate	ALDH1A1 inh	CBFb RUNX1 block	KDM4E inh	HTT ATP protect	HPGD inh
COC(=O)c1cc(S(=O)(=O)Nc2ccsc2C(=O)OC)oc1C	6%[9.22 µM]	.	-3%	-3%	-12%[10 µM]	.
O=C(c1ccc(-n2cccn2)cc1)N1CCc2ccccc2C1	-12%[9.22 µM]	.	8%	5%	4%[10 µM]	.
CCOC(=O)c1cnc(SCC(=O)Nc2sc(C)c(C)c2C#N)nc1N	15%	32µM*	-3%	5%	-11%[10 µM]	-6%
O=C(O)/C=C/C(=O)Nc1ccc(Oc2ccccc2)cc1	-6%[9.22 µM]	.	-7%	0%	-2%[10 µM]	.
Clc1cccc(NCc2nnc(SCc3ccc(Cl)cc3Cl)o2)c1	?	-9%	7%	-2%	0%[1.9 µM]	-15%
Cc1ccc(NC(=O)/C(=C\c2ccc([N+](=O)[O-])cc2)NC(=O)c2ccccc2)cc1	16%	-6%	1%	-1%	-67%	-10%
O=S(=O)(c1ccccc1)N1CCC2(CC1)CN(c1ccncc1)C2	.	-8%	.	.	-47%	-27%
O=C1C(=O)c2c(C(=O)c3ccccc3)coc2-c2ccccc21	?	?	-29%	?	-83%[10 µM]	22µM*
CCC(C)(C)NC(=O)C(c1cccnc1)N(C(=O)c1csnn1)c1ccccc1 (stereo not drawn)	-21%[9.22 µM]	4%	19%	4%	-11%[10 µM]	.
O=C(O)c1cc(-c2ccco2)nc2ccc(Br)cc12	-18%	4µM*!	-13%	?	1%[1.9 µM]	?
CCOc1ccc(N=C2NC(=O)S/C2=C\c2ccc(N(C)C)cc2)cc1	22µM*	-1%	-1%	-5%	-88%	-11%
Cc1ccc(C)c(NC(=S)NNC(=O)c2csc3c2CCCC3)c1	25µM*	8.9µM*	-2%	6%	11%	-11%
Fc1cc2[nH]c(=S)[nH]c2cc1Cl	18%[9.22 µM]	32µM*	-5%	-19%	25%[10 µM]	.
CCOC(=O)c1c(-c2ccc(Cl)cc2)csc1NC(=O)CNCc1ccco1	-20%[9.22 µM]	.	16%	25µM*	-5%[10 µM]	.
CC(C)(C)NCCOCCOc1ccccc1-c1ccccc1	-5%	25µM*	2%	2%	0%[10 µM]	3%
CCCCN(Cc1ccccc1)C(=O)CCN1C(=O)C2C3C=CC(C3)C2C1=O (stereo not drawn)	5%	2.2µM*	28%	8%	-20%	.
CCCCCCCCOc1ccccc1C(=O)Nc1ccc(C(=O)OCC[N+](C)(CC)CC)cc1	-36%	.	.	.	-68%	.
CN(C)c1cc[n+](CC(=O)N2c3ccccc3Sc3ccccc32)cc1	-14%[9.22 µM]	8%	2%	-6%	-10%[10 µM]	.
COc1ccc(CCNC(=O)COC(=O)C23CC4CC(CC(C4)C2)C3)cc1	-12%	22µM*	-1%	-1%	0%[10 µM]	-3%
O=C(Nc1sc2c(c1C(=O)N1CCOCC1)CCCCC2)c1cccnc1	-11%	22µM*	12%	2%	-26%	.
CCN(CC)CCNC(=O)c1c(C)n(-c2ccccc2)c2cc(Br)c(OC)cc12	?	0.63µM*	-19%	-4%	-86%	-6%
CC(=O)Oc1cc2c(C(=O)NCc3ccncc3)c(C)oc2c2ccccc12	-9%[9.22 µM]	.	-1%	-5%	-11%[10 µM]	.
COC(=O)c1ccc(NC(=O)CN(C)S(=O)(=O)c2ccc(OC)c(C)c2)cc1	1.3µM*	?	9%	-4%	4%[10 µM]	-22%
O=C(O)CCn1cc(C(=O)O)c(-c2ccccc2)n1	13%[9.22 µM]	.	-11%	6%	-28%[10 µM]	.
C[C@@H](SCc1ccccc1)C(=O)O	.	4%[13.5 µM]	.	.	2%[10 µM]	-5%
SMILES	HTT aggregate	ALDH1A1 inh	CBFb RUNX1 block	KDM4E inh	HTT ATP protect	HPGD inh
NC(=O)c1ccc(NCCCN2CCOCC2)c([N+](=O)[O-])c1	.	5%	-14%	?	.	.
COc1ccc(C2/C=C\CN(CC3CCCCC3)C(Cc3ccccc3)C(=O)N2Cc2ccc(F)cc2)cc1 (stereo not drawn)	.	.	4%	.	.	.
CCN(CC)S(=O)(=O)c1cccc(C(=O)Nc2ccc3c(c2)OCO3)c1	-3%[9.22 µM]	?	-7%	-2%	2%[10 µM]	.
CCS(=O)(=O)Nc1ccc(Cc2ccncc2)cc1	18%	-14%	5%	1%	1%	1.3µM*
Cn1ccc(NC(=O)Nc2cccc([N+](=O)[O-])c2)n1	-6%	?	1%	-1%	-5%	.
CNC(=S)NNC(=O)c1cc(C(C)(C)C)nn1Cc1ccc(F)cc1	12%[9.22 µM]	.	-6%	5%	17%[10 µM]	.
COc1ccccc1O	7%	-7%	23%[21.7 µM]	.	-11%	0%
COc1ccc(-n2nccc2-c2nn(-c3cccc(OC)c3)c(=O)n(C)c2=O)cc1	-30%	-5%	4%	10%	-13%	-20%
CCOC(=O)CCc1c(C)nc(SCCCn2c(=O)[nH]c3ccccc32)c(C#N)c1C	-15%	32µM*	6%	-10%	0%[0.074 µM]	16µM*
c1cncc(CNCc2cccnc2)c1	.	0%[13.5 µM]	.	.	21%[10 µM]	-3%
O=C(COc1ccc(Cl)cc1Cl)NCc1ccco1	-1%	0%	3%	-1%	-6%[10 µM]	?
Cc1nc([N+](=O)[O-])c(C(=O)O)n1C	-13%	4%	6%	-2%	0%	.
COc1ccccc1N1C(=N)S/C(=C\c2ccc(-c3ccccc3C(=O)O)o2)C1=O	-16%	?	?	-2%	.	25µM*
Cc1onc(-c2ccccc2)c1C(=O)N/N=C/c1cc2c(cc1Br)OCO2	4%	-1%	1%	-2%	.	-10%
NNC(=O)c1cc(O)c(O)c(O)c1	?	25µM*	.	?	-64%	.
O=S(=O)(c1ccccc1)c1cnc(-c2ccccc2)nc1N1CCCCC1	?	13µM*	?	?	-26%	.
COc1ccc(NC(=O)c2c(NC(=O)CCC(=O)O)sc(-c3ccccc3)c2C)cc1	2%	8.9µM*	-1%	-10%	-1%	.

Screens: PubChem, National Center for Advancing Translational Sciences (NCATS)
